Results from ChEMBL document CHEMBL1201862, “PubChem BioAssay data set” (2004).
The whole screen tested about 400,000 compounds, of which about 2,100 (0.53%) were called active. Roughly 14% stayed inconclusive and do not appear here. No rule for the calls is given here. The list comes from a sample in which actives are over-represented; it also holds similar structures and randomly drawn compounds.

The compounds below were run against Ataxin-2 (Homo sapiens) (UniProt Q99700) (assay: qHTS for Inhibitors of ATXN expression.).
Type: functional

Ataxin-2 (Homo sapiens), sequence (Q99700 whole entry): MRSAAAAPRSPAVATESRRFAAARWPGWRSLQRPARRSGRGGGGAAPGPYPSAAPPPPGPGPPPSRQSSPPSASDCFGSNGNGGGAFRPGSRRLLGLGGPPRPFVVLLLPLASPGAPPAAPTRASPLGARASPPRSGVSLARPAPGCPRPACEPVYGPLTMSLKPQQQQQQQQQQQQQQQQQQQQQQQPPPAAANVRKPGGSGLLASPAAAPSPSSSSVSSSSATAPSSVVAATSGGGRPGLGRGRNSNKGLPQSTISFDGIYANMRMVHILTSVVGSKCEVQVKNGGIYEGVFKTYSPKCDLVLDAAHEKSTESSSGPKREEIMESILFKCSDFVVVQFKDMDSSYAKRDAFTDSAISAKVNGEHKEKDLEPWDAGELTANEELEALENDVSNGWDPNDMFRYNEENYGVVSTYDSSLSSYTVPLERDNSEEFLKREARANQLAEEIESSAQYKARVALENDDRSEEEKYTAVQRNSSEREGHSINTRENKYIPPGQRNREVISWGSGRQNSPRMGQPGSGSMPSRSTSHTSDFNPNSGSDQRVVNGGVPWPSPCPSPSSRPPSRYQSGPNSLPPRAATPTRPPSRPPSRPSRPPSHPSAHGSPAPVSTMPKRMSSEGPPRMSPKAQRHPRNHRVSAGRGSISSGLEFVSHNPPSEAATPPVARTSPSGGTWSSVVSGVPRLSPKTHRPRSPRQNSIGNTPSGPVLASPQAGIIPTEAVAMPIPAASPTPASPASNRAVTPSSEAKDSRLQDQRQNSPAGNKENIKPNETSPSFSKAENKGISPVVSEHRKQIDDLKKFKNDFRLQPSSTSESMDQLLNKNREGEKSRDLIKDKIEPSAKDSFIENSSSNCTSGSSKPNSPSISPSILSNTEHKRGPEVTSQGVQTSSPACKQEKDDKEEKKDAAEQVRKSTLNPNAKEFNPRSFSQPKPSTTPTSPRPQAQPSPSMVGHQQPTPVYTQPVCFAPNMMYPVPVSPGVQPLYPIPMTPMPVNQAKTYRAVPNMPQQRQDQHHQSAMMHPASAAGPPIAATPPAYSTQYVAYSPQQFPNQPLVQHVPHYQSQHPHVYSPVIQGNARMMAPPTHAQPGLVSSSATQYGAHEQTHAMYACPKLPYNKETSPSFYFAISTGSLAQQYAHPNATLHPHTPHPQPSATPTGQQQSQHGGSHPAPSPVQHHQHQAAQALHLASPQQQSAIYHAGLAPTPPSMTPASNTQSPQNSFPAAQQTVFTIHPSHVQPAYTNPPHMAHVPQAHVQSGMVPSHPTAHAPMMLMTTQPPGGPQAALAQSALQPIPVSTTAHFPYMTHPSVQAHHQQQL

SMILES	Potency
Cc1ccc(Cn2c(=O)c3ccccc3n3nc(C)cc23)cc1	inactive
Cc1c(CC(=O)N2CCN(C(=O)C3COc4ccccc4O3)CC2)c(=O)oc2c(C)c(O)ccc12 (stereo not given)	inactive
COc1ccc(CNC(=O)C/C(C)=N/NC(=O)c2ccc([N+](=O)[O-])cc2Cl)cc1	inactive
O=C(OCC(=O)N1CCN(c2ccc(F)cc2)CC1)c1cnc2ccccc2n1	inactive
O[C@H]1CN(CC2CCCCC2)[C@@H](c2ccc(Cl)cc2)C[C@@H]1n1cc(C2CC2)nn1	20 µM (active)
Cc1ccc(N2C(=O)C(Cl)=C(N3CCCCCC3)C2=O)c(C)c1	inactive
Cc1cc(N2CCN(C(=O)Oc3ccc([N+](=O)[O-])cc3)CC2)c2ccccc2n1	35.5 µM (active)
CC(C)CN=C(S)N1CCN(c2nc3ccccc3s2)CC1	inactive
Cc1cc(Br)ccc1SCC(=O)OC/C(O)=C(\C#N)c1nc2ccccc2[nH]1	11.2 µM (active)
CN(C)C(=O)c1coc2nc3ccccc3nc12	inactive
COc1cccc(N/C(SC)=C(/C#N)C(=O)NCc2cccs2)c1	inactive
COc1ccccc1/C=C1\SC(=S)N(CCC(=O)NC2=NCCS2)C1=O	inactive
CCOc1cccc(/C=N/NC(=O)c2cc(-c3cccn3C)[nH]n2)c1O	inactive
Cc1ccccc1NC(=O)c1cc(S(=O)(=O)N2CCCCC2)ccc1N1CCOCC1	inactive
O=C(Cc1csc(Nc2nc(S)nc3ccccc23)n1)NCCCN1CCN(c2ccccc2F)CC1	inactive
Nc1ccccc1-n1nc2ccc3ccccc3c2n1	inactive
COc1ccc(OC)c2sc(N(CCCN(C)C)C(=O)CCS(=O)(=O)c3ccccc3)nc12	25.1 µM (active)
Cc1nc2ccccc2nc(C)c1=NOCc1cccc(F)c1	inactive
Cc1ccccc1CS(=O)(=O)Cc1ccc(C(=O)NCCCN2CC(C)CC(C)C2)o1 (stereo not given)	8.91 µM (active)
COc1ccc(CNc2cccc3[nH]c(C(F)(F)F)nc23)cc1OC	inactive
Cc1cc(/C=N/NC(=O)Cn2c3ccccc3c(=O)c3ccccc32)c(C)n1-c1ccccc1	inactive
c1ccc(C2=NN(c3ccccc3)CC2)cc1	inactive

SMILES	Potency
C#Cc1cccc(Nc2nc(NC(C)C)nc3ccsc23)c1	28.2 µM (active)
COc1ccc(-c2nc3ccc(NS(=O)(=O)c4ccc(C)cc4)cc3o2)cc1	39.8 µM (active)
O=C(COC(=O)CCSc1ccccc1Cl)NCc1ccco1	inactive
O=C(NCCc1cccc(Cl)c1)c1ccc(OC2CCN(Cc3ccccn3)CC2)cc1	35.5 µM (active)
CCCOc1ccccc1C1C(C(=O)OC)=CN(C(C)C)C=C1C(=O)OC	inactive
Cn1c(C(=O)NCC2CCCO2)cc2c(=O)n3ccccc3nc21 (stereo not given)	inactive
CCc1cc(=O)oc2c(C)c3c(cc12)CN(CCc1ccccc1)CO3	inactive
CCCOc1ccccc1NC(=O)/C=C/C(N)=O	35.5 µM (active)
COc1cccc(CN(C)Cc2cc(=O)oc3cc(O)c(Cl)cc23)c1	inactive
CCOC(=O)c1cc2ccc(OC(=O)c3ccco3)cc2oc1=O	inactive
O=C(CCl)NNc1nc(-c2ccccc2)c2cc(Cl)ccc2n1	1.58 µM (active)
CC(C)n1c(=N)c(C(=O)NCc2cccnc2)cc2c(=O)n3ccccc3nc21	inactive
O=C(Cc1cccc2ccccc12)Nc1ccc(Br)cc1C(=O)O	inactive
COc1cccc(-c2nc(CS(=O)(=O)CC(=O)Nc3cccc(C)c3C)c(C)o2)c1	7.08 µM (active)
CC[N+]1(C)CCC(O)(/C=C/c2ccccc2)C(C(=O)/C=C/c2ccccc2)C1 (stereo not given)	10.6 µM (active)
Cc1ccc(Nc2nc(-c3ccccc3)cs2)nc1	inactive
O=C1C2CC(O)CN2C(=S)N1Cc1ccccc1 (stereo not given)	inactive
CN(C(=O)COC(=O)c1cc2ccccc2cc1O)c1ccccc1	inactive
CC(C)C[C@@H](CN1CCC[C@H]1CN1C(=O)C(=O)NC[C@@H]1Cc1ccccc1)N1C[C@H](Cc2ccccc2)N(CC2CCCCCC2)C(=O)C1=O	20 µM (active)
Cc1ccc(O)c(NC(=S)NC(=O)c2ccc(-c3ccc(Cl)cc3)o2)c1	22.4 µM (active)
O=c1nc2n(-c3ccccc3F)c3ccccc3cc-2c(=O)[nH]1	inactive
O=C(CN1CCN(Cc2ccc(F)cc2)CC1)Nc1nc2ccccc2s1	inactive

SMILES	Potency
Cc1ccc(CNC(=O)c2ccc3c(O)c(O)c(-c4ccc(C)cc4)nc3c2)cc1	inactive
O=C(CSc1ccc2ccccc2c1)NCCc1ccc(O)c(O)c1	inactive
CN(CCc1ccccc1)C(C(=O)Nc1ccc2c(c1)OCCO2)c1ccnc2ccccc12 (stereo not given)	35.5 µM (active)
CSc1ccccc1NC(=O)CN(C)C(=O)CNc1ccc(C(F)(F)F)cc1[N+](=O)[O-]	inactive
Cn1nc(C(=O)OCC(=O)Nc2ccccc2OC(F)F)c2ccccc2c1=O	inactive
CCOC(=O)C1=C(C)N=c2s/c(=C/c3ccc(OCC(=O)O)c(OC)c3)c(=O)n2C1c1ccc(Cl)cc1 (stereo not given)	inactive
CCCCC(CC)CN1C(=O)/C(=C/c2c[nH]nc2-c2ccccc2)SC1=S (stereo not given)	22.4 µM (active)
CCCc1nnc(NC(=O)c2nc(S(=O)(=O)Cc3cccc(C)c3)ncc2Cl)s1	35.5 µM (active)
CCCn1nc(NC(=O)c2ccco2)c2cc3ccc(C)cc3nc21	inactive
COc1ccc2sc(N(CCCN(C)C)C(=O)c3ccc(S(=O)(=O)N4CCCc5ccccc54)cc3)nc2c1	39.8 µM (active)
C#CC(=O)N(c1ccc(OC)c(OC)c1)C(C(=O)NC1CCCC1)c1cccs1 (stereo not given)	25.1 µM (active)
CCn1cnc2sc(C(=O)Oc3ccc(Br)cc3)c(C)c2c1=O	inactive
CCC1CCCCN1c1nc2c(C=O)c(C)nn2c2ccccc12 (stereo not given)	inactive
C=CCn1c(N)c(C(=O)OCCC)c2nc3ccccc3nc21	inactive
CC(NC(=O)OCc1ccccc1)C(=O)Oc1cc2oc(=O)cc(-c3ccccc3)c2cc1Cl (stereo not given)	inactive
CCOc1ccc(S(=O)(=O)N2CCN(C)CC2)cc1NC(=O)c1ccccc1F	inactive
Cn1c(C(=O)NC2CCCCC2)cc2c(=O)n3ccccc3nc21	inactive
O=C(Nc1nccs1)c1ccc(-c2ccc([N+](=O)[O-])cc2)o1	inactive
Cc1ccc(OCCn2cnc(Cl)c2Cl)cc1	inactive
O=C(CCCCl)Oc1ccc2cc(-c3ccc4ccccc4n3)c(=O)oc2c1	inactive
O=C(N/N=C/c1sc(N2CCOCC2)nc1-c1ccccc1)c1ccccc1Cl	inactive
